Source: the supplement of paper PMC10849652
Targets with a hit are over-represented here; the source holds about 7,900 in all. About 0.6% of all pairs of compound and target were hits.

Experiments:
Assay in all cases: log2 fold change, soluble protein after heating vs DMSO (PISA); higher = thermal stabilisation; K562 cells, 10 uM, 30 min; active = over 0.2 and 3.5 SD of the protein, either way, in both replicates (recomputed)
[1] = compound: COC1=CC=C(C=C1)CN2C=CC3=C2C=C(C=C3)C(=O)NO
In short: (§1)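 K562 cells at 2×10^6 cells/mL were given 10 μM compound for 30 min. Aliquots then went through 3 min of heating across 48°C-58°C, were pooled, and were extracted in PBS with 0.5% NP-40 at 4°C, and the supernatant after 21,000xg for 90 min was quantified by TMTpro 16plex LC-MS/MS with channel sums equalised. Thermal stability relative to control samples, from duplicates, is given as log2 fold change.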

filanesib = compound: CON(C)C(=O)N1N=C(c2cc(F)ccc2F)S[C@@]1(CCCN)c1ccccc1 [filanesib]
In short: as §1

zotarolimus = compound: CO[C@H]1C[C@@H]2CC[C@@H](C)[C@@](O)(O2)C(=O)C(=O)N2CCCC[C@H]2C(=O)O[C@H]([C@H](C)C[C@@H]2CC[C@H](n3cnnn3)[C@H](OC)C2)CC(=O)[C@H](C)/C=C(\C)[C@@H](O)[C@@H](OC)C(=O)[C@H](C)C[C@H](C)/C=C/C=C/C=C/1C [zotarolimus]
In short: as §1

idasanutlin = compound: COc1cc(C(=O)O)ccc1NC(=O)[C@@H]1N[C@@H](CC(C)(C)C)[C@](C#N)(c2ccc(Cl)cc2F)[C@H]1c1cccc(Cl)c1F [idasanutlin]
In short: as §1

alisertib = compound: COc1cc(Nc2ncc3c(n2)-c2ccc(Cl)cc2C(c2c(F)cccc2OC)=NC3)ccc1C(=O)O [alisertib]
In short: as §1

gefitinib = compound: COc1cc2ncnc(Nc3ccc(F)c(Cl)c3)c2cc1OCCCN1CCOCC1 [gefitinib]
In short: as §1

[2] = compound: COc1cccc2cc(-c3nc([C@H]4CC[C@H](C(=O)O)CC4)n4ncnc(N)c34)[nH]c12
In short: as §1

pictilisib = compound: CS(=O)(=O)N1CCN(Cc2cc3nc(-c4cccc5[nH]ncc45)nc(N4CCOCC4)c3s2)CC1 [pictilisib]
In short: as §1

[3] = compound: CS(=O)(=O)c1ccc(-c2cnc(N)c(C(=O)Nc3ccccc3)n2)cc1
In short: as §1

crizotinib = compound: C[C@@H](Oc1cc(-c2cnn(C3CCNCC3)c2)cnc1N)c1c(Cl)ccc(F)c1Cl [crizotinib]
In short: as §1

[4] = compound: C[C@@H]1COCCN1C2=NC(=NC(=C2)C3(CC3)S(=O)(=O)C)C4=C5C=CNC5=CC=C4
In short: as §1

[5] = compound: C[C@H](C1=CC=C(C=C1)C(=O)NC2=C3C=CNC3=NC=C2)N
In short: as §1

duvelisib = compound: C[C@H](Nc1ncnc2nc[nH]c12)c1cc2cccc(Cl)c2c(=O)n1-c1ccccc1 [duvelisib]
In short: as §1

gandotinib = compound: Cc1cc(Nc2cc(CN3CCOCC3)c3nc(C)c(Cc4ccc(Cl)cc4F)n3n2)n[nH]1 [gandotinib]
In short: as §1

tozasertib = compound: Cc1cc(Nc2cc(N3CCN(C)CC3)nc(Sc3ccc(NC(=O)C4CC4)cc3)n2)n[nH]1 [tozasertib]
In short: as §1

[6] = compound: Cc1cc(SCc2sc(-c3ccc(C(F)(F)F)cc3)nc2C)ccc1OCC(=O)O
In short: as §1

doramapimod = compound: Cc1ccc(-n2nc(C(C)(C)C)cc2NC(=O)Nc2ccc(OCCN3CCOCC3)c3ccccc23)cc1 [doramapimod]
In short: as §1

ispinesib = compound: Cc1ccc(C(=O)N(CCCN)[C@@H](c2nc3cc(Cl)ccc3c(=O)n2Cc2ccccc2)C(C)C)cc1 [ispinesib]
In short: as §1

[7] = compound: COc1cc2nc(-c3cc(F)ccc3O)nc(N[C@@H]3CNC[C@H]3C(C)(C)O)c2cc1OC
In short: as §1

lapatinib = compound: CS(=O)(=O)CCNCc1ccc(-c2ccc3ncnc(Nc4ccc(OCc5cccc(F)c5)c(Cl)c4)c3c2)o1 [lapatinib]
In short: as §1

Measured: log2 fold change

STK38L (UniProt Q9Y2H1)
UniProt Q9Y2H1, sequence (Q9Y2H1 whole entry, looked up): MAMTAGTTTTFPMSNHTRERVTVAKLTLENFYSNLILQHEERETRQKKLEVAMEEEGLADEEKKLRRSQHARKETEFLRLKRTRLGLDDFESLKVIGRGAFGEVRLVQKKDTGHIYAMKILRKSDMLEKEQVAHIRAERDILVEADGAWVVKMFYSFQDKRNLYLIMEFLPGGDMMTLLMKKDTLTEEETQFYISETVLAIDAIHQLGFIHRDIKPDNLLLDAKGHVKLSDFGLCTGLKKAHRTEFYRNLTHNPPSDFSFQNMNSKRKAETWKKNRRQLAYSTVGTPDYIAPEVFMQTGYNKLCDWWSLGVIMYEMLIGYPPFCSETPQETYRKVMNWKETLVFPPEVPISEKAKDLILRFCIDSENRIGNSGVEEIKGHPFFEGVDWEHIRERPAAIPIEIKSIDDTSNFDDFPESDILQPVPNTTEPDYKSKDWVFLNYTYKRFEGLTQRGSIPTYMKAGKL
inactive: [1] -0.007 | filanesib -0.009 | zotarolimus 0.036 | idasanutlin -0.095 | alisertib 0.037 | gefitinib 0.029 | [2] -0.064 | pictilisib 0.05 | [3] 0.028 | crizotinib 0.065 | [4] 0.069 | [5] -0.055 | duvelisib -0.04 | gandotinib -0.105 | tozasertib 0.003 | [6] 0.116 | doramapimod -0.022 | ispinesib -0.093

SLC38A7 (UniProt Q9NVC3)
UniProt Q9NVC3, sequence (Q9NVC3 whole entry, looked up): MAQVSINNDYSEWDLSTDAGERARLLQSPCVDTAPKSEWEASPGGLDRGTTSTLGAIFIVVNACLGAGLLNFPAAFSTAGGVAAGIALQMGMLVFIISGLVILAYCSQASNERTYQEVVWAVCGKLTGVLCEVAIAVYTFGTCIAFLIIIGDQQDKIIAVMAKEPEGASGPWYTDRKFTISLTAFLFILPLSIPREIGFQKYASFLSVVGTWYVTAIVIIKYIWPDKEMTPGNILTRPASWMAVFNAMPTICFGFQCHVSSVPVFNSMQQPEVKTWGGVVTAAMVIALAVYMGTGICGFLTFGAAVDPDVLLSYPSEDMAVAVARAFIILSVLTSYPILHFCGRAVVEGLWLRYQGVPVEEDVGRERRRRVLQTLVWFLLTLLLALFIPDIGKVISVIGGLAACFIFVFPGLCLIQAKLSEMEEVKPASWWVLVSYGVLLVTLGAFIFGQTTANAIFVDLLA
inactive: [1] -0.042 | filanesib -0.098 | zotarolimus 0.095 | idasanutlin -0.077 | alisertib -0.136 | [7] 0.01 | gefitinib 0.035 | [2] 0.069 | lapatinib -0.057 | pictilisib 0.022 | [3] -0.018 | crizotinib -0.449 | [4] 0.045 | [5] -0.009 | gandotinib -0.412 | tozasertib 0.052 | doramapimod 0.035
active: ispinesib -0.842

TGFBI (UniProt Q15582)
UniProt Q15582, sequence (Q15582 whole entry, looked up): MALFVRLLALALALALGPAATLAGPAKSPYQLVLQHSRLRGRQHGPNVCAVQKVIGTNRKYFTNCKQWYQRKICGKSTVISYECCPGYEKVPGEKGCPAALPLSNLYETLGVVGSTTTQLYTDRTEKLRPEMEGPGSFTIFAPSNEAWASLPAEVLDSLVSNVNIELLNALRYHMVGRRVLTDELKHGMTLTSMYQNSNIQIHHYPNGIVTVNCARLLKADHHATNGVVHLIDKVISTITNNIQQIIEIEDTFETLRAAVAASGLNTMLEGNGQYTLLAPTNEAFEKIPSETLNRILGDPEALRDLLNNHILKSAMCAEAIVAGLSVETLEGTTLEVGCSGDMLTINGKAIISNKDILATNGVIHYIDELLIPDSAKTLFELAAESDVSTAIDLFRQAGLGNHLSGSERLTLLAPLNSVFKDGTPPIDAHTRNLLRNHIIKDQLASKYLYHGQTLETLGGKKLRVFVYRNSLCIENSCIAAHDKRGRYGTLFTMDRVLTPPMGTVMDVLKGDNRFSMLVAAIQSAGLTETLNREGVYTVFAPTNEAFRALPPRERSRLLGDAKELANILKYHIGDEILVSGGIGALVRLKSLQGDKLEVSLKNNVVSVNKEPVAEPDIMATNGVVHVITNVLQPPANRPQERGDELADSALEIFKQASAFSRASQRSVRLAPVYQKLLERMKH
inactive: [1] 0.063 | filanesib -0.054 | idasanutlin 0.084 | alisertib -0.012 | [7] -0.003 | gefitinib -0.029 | [2] 0.15 | lapatinib 0.018 | pictilisib -0.083 | [3] -0.021 | crizotinib -0.047 | [4] 0.215 | [5] 0.181 | duvelisib 0.067 | gandotinib -0.451 | tozasertib 0.031 | [6] 0.043 | doramapimod -0.182 | ispinesib -0.159
active: zotarolimus -0.892

SRC isoform 2 (UniProt P12931)
UniProt P12931, sequence (P12931 whole entry, looked up): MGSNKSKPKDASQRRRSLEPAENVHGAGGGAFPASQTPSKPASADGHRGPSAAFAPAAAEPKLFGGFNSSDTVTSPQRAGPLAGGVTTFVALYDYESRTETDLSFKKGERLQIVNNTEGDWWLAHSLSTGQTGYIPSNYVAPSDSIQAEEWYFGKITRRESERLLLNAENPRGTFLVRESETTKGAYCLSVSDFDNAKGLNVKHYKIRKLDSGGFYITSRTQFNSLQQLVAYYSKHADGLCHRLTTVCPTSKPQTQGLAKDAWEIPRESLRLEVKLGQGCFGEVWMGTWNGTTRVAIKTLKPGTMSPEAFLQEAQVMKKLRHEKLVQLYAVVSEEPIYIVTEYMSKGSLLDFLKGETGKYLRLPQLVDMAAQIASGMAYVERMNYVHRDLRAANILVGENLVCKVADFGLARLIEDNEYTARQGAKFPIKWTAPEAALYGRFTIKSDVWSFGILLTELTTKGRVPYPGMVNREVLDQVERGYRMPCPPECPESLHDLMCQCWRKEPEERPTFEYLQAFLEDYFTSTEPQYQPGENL
inactive: [1] 0.197 | filanesib 0.229 | zotarolimus -0.123 | idasanutlin 0.119 | alisertib 0.01 | [7] 0.017 | [2] 0.219 | lapatinib 0.088 | pictilisib 0.113 | [3] -0.248 | crizotinib -0.154 | [4] 0.229 | [5] 0.07 | duvelisib 0.168 | gandotinib -0.056 | tozasertib -0.183 | [6] 0.101 | doramapimod -0.052 | ispinesib -0.068

SLC27A4 (UniProt Q6P1M0)
UniProt Q6P1M0, sequence (Q6P1M0 whole entry, looked up): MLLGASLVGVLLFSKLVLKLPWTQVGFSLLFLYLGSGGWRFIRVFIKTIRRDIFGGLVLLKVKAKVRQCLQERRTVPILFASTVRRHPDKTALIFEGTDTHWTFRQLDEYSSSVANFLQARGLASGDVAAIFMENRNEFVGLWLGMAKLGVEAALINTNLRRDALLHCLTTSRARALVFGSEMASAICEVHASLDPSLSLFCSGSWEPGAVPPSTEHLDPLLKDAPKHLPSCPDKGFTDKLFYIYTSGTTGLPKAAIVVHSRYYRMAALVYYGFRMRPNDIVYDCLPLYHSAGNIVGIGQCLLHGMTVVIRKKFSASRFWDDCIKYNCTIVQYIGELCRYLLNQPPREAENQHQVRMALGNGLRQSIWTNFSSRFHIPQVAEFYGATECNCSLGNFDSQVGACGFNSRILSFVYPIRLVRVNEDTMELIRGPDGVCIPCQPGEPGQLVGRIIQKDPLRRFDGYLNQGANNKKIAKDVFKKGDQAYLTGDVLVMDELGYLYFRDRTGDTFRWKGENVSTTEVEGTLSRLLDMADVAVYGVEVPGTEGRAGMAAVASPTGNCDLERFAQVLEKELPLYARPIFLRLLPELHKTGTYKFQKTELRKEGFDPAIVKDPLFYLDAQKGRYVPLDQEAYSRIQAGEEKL
inactive: [1] 0.134 | filanesib 0.038 | zotarolimus 0.056 | idasanutlin -0.084 | alisertib -0.001 | [7] 0.032 | gefitinib 0.033 | [2] -0.022 | lapatinib 0.055 | pictilisib -0.078 | [3] -0.008 | crizotinib 0.069 | [4] 0.059 | [5] -0.015 | duvelisib 0.082 | gandotinib 0.122 | tozasertib 0.001 | [6] 0.123 | doramapimod 0 | ispinesib -0.103

STAT3 (UniProt P40763)
UniProt P40763, sequence (P40763 whole entry, looked up): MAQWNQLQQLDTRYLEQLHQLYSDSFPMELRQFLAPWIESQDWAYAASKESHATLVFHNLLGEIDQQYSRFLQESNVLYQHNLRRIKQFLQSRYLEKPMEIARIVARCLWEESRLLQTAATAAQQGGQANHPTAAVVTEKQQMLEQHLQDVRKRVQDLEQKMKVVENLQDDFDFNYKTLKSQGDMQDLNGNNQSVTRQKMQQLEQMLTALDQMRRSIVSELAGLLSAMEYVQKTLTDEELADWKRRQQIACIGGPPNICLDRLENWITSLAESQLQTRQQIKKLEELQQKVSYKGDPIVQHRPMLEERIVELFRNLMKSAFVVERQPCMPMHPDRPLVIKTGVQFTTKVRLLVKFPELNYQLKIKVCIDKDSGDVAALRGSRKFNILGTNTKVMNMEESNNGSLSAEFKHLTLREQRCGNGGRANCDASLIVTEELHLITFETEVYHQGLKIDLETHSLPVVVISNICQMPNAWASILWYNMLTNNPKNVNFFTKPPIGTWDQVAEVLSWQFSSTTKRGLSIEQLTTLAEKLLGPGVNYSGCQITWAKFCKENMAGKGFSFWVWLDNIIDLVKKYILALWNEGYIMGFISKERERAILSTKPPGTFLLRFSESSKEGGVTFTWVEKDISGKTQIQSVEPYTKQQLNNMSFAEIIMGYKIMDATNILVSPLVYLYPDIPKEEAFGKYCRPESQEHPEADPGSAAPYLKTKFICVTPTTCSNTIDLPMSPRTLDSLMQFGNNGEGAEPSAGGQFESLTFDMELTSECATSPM
inactive: [1] 0.063 | filanesib -0.031 | zotarolimus 0.086 | idasanutlin -0.003 | alisertib 0.013 | [7] 0.023 | gefitinib 0 | [2] -0.039 | lapatinib 0.004 | pictilisib 0.051 | [3] 0.059 | crizotinib -0.126 | [4] 0.105 | [5] -0.063 | duvelisib 0 | gandotinib -0.184 | tozasertib 0.073 | [6] 0.088 | doramapimod -0.009 | ispinesib -0.03

SLC27A1 (UniProt Q6PCB7)
UniProt Q6PCB7, sequence (Q6PCB7 whole entry, looked up): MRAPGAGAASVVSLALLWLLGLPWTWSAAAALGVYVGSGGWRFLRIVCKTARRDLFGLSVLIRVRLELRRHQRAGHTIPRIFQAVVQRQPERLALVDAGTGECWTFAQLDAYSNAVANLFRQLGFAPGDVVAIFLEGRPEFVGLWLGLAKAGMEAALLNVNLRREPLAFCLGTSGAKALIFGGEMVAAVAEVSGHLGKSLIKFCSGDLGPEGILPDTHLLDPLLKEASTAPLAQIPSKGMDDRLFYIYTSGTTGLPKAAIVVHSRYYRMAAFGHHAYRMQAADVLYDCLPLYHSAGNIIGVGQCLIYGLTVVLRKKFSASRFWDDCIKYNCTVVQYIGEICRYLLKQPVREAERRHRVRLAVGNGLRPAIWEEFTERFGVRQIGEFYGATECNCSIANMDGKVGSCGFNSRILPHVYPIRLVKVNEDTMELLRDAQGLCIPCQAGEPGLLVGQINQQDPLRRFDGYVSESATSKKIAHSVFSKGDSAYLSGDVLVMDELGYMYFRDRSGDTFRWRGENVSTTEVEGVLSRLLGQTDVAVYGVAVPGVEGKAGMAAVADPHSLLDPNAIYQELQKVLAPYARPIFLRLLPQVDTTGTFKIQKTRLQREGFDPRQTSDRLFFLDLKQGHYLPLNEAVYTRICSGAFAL
inactive: [1] -0.263 | filanesib 0.118 | zotarolimus 0.064 | idasanutlin -0.038 | alisertib 0.004 | [7] 0.069 | gefitinib 0.016 | [2] -0.031 | lapatinib 0.014 | [3] 0.116 | crizotinib 0.123 | [4] 0.016 | [5] -0.099 | duvelisib 0.05 | tozasertib -0.084 | [6] 0.112 | doramapimod 0.062 | ispinesib 0.06

SRXN1 (UniProt Q9BYN0)
UniProt Q9BYN0, sequence (Q9BYN0 whole entry, looked up): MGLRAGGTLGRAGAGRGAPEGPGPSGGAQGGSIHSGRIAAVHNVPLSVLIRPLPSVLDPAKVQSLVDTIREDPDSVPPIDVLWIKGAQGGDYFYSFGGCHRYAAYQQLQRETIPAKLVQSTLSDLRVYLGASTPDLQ
inactive: [1] 0.406 | filanesib 0.076 | zotarolimus 0.022 | idasanutlin -0.028 | alisertib 0.098 | [7] -0.036 | gefitinib 0.012 | [2] 0.001 | lapatinib 0.151 | [3] 0.009 | crizotinib -0.295 | [4] 0.09 | [5] -0.091 | gandotinib 0.01 | tozasertib -0.086 | doramapimod 0.076 | ispinesib -0.16
active: pictilisib -0.562
